hgDAF-12 ag: hgDAF-12 agonism, primary luciferase screen; HEK293 GAL4-hgDAF12 UAS-luciferase reporter, agonist luminescence; normalized to butyrate control; activation, % at 6.8 µM; 1.8% of 370,000 active;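 active = activation above a cutoff set at the mean of all screened compounds plus 3 SD, cut at about 10% in these data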;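 note: 0% = DMSO wells and 100% = sodium butyrate wells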
ssDAF-12 act: activators of S. stercoralis DAF-12 nuclear receptor. HEK293 ssDAF-12/GRIP1 lit1-tk-luc reporter, luminescence; % of 3 µM dafachronic acid response. activation, % at 6.8 µM. 1% of 370,000 active;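 active = activation above the mean over all tested compounds plus 3 SD, cut at about 0.9% in these data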;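 note: 0% = DMSO-only wells and 100% = 3 µM delta7-dafachronic acid wells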
hcDAF-12 act: H. contortus DAF-12 activation, primary screen. activation, % at 6.8 µM. AID 652067. HEK293 hcDAF-12 lit1-tk-luc reporter, luminescence; 0% DMSO, 100% Δ7-dafachronic acid. 1.4% of 370,000 active;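 active = activation above the mean of all tested compounds plus 3 SD, cut at about 5.5% in these data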;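 note: 100% = response to 3 µM Δ7-dafachronic acid high control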
DAX1 inh-1: inhibitors of human orphan nuclear receptor DAX1 (NR0B1) | HEK293 Gal4-DAX1 luciferase reporter, luminescence | P51843 | 0.99% of 340,000 active | AID 504766 | inhibition, % at 6.75 µM;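 active = inhibition above the mean over all tested compounds plus 3 SD, cut at about 4.2% in these data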;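 note: 0% = DAX1-transfected cells with DMSO and 100% = empty-vector control cells with DMSO; inhibition shows as a rise in luminescence from relieved DAX1 repression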
Target sequence (P51843 207-470 limits assumed): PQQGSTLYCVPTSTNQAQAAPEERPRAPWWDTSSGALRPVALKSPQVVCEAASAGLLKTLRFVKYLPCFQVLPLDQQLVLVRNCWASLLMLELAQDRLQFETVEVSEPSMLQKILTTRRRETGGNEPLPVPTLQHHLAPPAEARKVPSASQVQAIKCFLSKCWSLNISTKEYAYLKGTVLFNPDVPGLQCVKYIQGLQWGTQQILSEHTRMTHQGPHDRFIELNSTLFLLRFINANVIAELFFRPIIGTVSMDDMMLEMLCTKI
DAX1 inh-2: DAX1 (NR0B1) inhibition, primary screen; 1.1% of 370,000 active; HEK293T StAR-luciferase reporter, SF-1/DAX-1 repression relief; inhibition, % at 6.8 µM;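 active = inhibition above the mean over all tested compounds plus 3 SD, cut at about 3.6% in these data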;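 note: 0% = DAX-1 cells with DMSO and 100% = cells lacking DAX-1 with DMSO; higher inhibition means more luminescence from relief of DAX-1 repression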
SMARCA2 activ: increases SMARCA2 function in MMTV reporter cells | MG213 cells, MMTV-luciferase reporter, dexamethasone, overnight | activation, % at 9.1 µM | 1% of 370,000 active | AID 652017; in the data active = activation above about 7.8%;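 note: 0% = vehicle wells and 100% = reference activator wells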
SMARCA2 conf: confirmation of SMARCA2 (BRM) function activators. shares compounds with SMARCA2 activ. MG213 cells, MMTV-luciferase with dexamethasone, luminescence, overnight; MG213 cells expressing E1A, Rb sequestered; DMSO wells 0%, reference activator 100%. activation, % at 9.1 µM. 30% of 3,500 active. AID 652260;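 active = activation above its plate's cutoff, the mean activation of tested wells plus 3 SD, cut at about 7.9% in these data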
VP16 Luc act: activates GAL4-VP16 luciferase, flagging SMARCA2 activator hits. shares compounds with SMARCA2 activ. HEK293 GAL4-VP16 pG5luc reporter, luciferase luminescence; scaled: DMSO wells 0%, SAHA wells 100%. activation, % at 9.1 µM. 41% of 3,500 active. AID 686939;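 active = activation above the solvent-only control well mean plus 3 SD, averaged across control plates, cut at about 5.2% in these data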
LXR ag: LXR-beta agonism as hcDAF-12 counter-screen | shares compounds with hcDAF-12 act | HEK293 Gal4-LXR tk-luc reporter, luminescence, 24 h; normalized: DMSO 0%, positive control 100% | activation, % at 6.8 µM | 3,400 tested, under 10 active | AID 743027;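 active = mean percent activation of the reporter above a cutoff set as the average over tested compounds plus their standard deviation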
hcDAF12 ag: confirmation of H. contortus DAF-12 agonists; HEK293 hcDAF-12 lit1-tk-luc reporter, luminescence; % of Δ7-dafachronic acid response; shares compounds with hcDAF-12 act; activation, % at 6.8 µM; AID 743032; 61% of 3,400 active;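 active = mean activation across triplicate tests above the threshold derived from the earlier primary screen, cut at about 5.5% in these data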;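 note: 0% = DMSO only wells and 100% = 3 µM Δ7-dafachronic acid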
hgDAF12 ag: hgDAF-12 agonism, confirmation assay; 80% of 3,300 active; shares compounds with hgDAF-12 ag; HEK293 GAL4-hgDAF12 luciferase reporter, agonist mode; percent of butyrate response; AID 743050; activation, % at 6.8 µM;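 active = mean activation over triplicate wells above the hit cutoff derived from the earlier primary screen, cut at about 11% in these data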;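 note: 0% = DMSO low control and 100% = 2 mM sodium butyrate high control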
LXR ag 2: counter-screen for DAF-12 agonists: agonists of human LXR-beta | activation, % at 6.8 µM | 3,300 tested, under 10 active | HEK293 Gal4-LXR luciferase reporter, 24 h | shares compounds with hgDAF-12 ag;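 active = mean activation of the triplicate above a set limit carried over from the primary screen, none filed active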
Active calls of the source: *; . = no result given. Most compounds without a hit are left out; they make up all but 4.8% or so of the library.

SMILES	hgDAF-12 ag	ssDAF-12 act	hcDAF-12 act	DAX1 inh-1	DAX1 inh-2	SMARCA2 activ	SMARCA2 conf	VP16 Luc act	LXR ag	hcDAF12 ag	hgDAF12 ag	LXR ag 2
Cc1noc(C)c1S(=O)(=O)N(C)C[C@H]1Oc2c(NC(=O)C3CCCCC3)cccc2C(=O)N([C@H](C)CO)C[C@@H]1C	-1	-1	-1	0	2	-3	.	.	.	.	.	.
COc1ccc(CCNC(=O)c2cccc(S(=O)(=O)N3CCc4ccccc4C3)c2)cc1	-1	-1	0	0	-1	2	.	.	.	.	.	.
N/C(=N\OC(=O)c1ccccc1Cl)c1cccnc1	15*	1.9*	9.7*	1	3	8.8*	18*	7.8*	1	6.4*	14*	1
CCCCN(C(=O)c1cccc(-c2ccc(OC(C)=O)cc2)c1)c1c(N)n(CCC)c(=O)[nH]c1=O	4	-2	-1	1	1	-2	.	.	.	.	.	.
Cc1ccc(OCCN2CCN(C)CC2)c([N+](=O)[O-])c1	5	-1	0	1	0	-1	.	.	.	.	.	.
O=C(CCN1C(=O)c2ccccc2S1(=O)=O)NCc1ccco1	1	-1	-2	0	0	-2	.	.	.	.	.	.
O=C(Nc1ccccn1)c1csc2c1CCCC2	19*	0	6.0*	1	3	11*	6	6.5*	.	.	16*	1
CC(=O)NC(=S)Nc1ccc(-c2nc3ccc(C)cc3s2)cc1	15*	0	5	4	3	18*	5	9.2*	.	.	22*	1
O=C(O)c1ccc(/C=C/c2ccc3cccc(O)c3n2)cc1	15*	0	3	1	3	8.0*	16*	6.2*	.	.	11*	0
Cc1snc(SCc2ccc(F)cc2)c1C#N	3	-1	1	0	0	-2	.	.	.	.	.	.
O=c1[nH]c(/C=C/c2ccccc2Cl)nc2ccccc12	14*	0	2	2	2	8.6*	13*	9.1*	.	.	21*	1
CCC(=O)Nc1cc2c(cc1Cl)-c1ccccc1C2	18*	0	5.8*	1	3	9.5*	3	5	.	.	17*	0
Cc1occc1C(=O)N/N=C/C(Br)=C/c1ccccc1	17*	0	5	0	3	14*	8.2*	15*	.	.	14*	1
O=C(c1ccccc1)c1ccc2c(c1)OCCCO2	15*	0	6.2*	4.6*	1	11*	8.1*	8.9*	.	.	18*	1
Cn1c(N)c(C(=O)CCc2ccccc2)c(=O)n(C)c1=O	21*	1	10*	.	4.5*	8.1*	17*	5.8*	1	6.8*	10	1
O=C(CSc1ncnc2ccccc12)c1ccc2c(c1)OCCO2	5	-1	-1	-2	0	0	.	.	.	.	.	.

Compound activity from PubChem.
